TRPML1 agonist: qHTS for Agonists of the Human Mucolipin Transient Receptor Potential 1 (TRPML1); Mucolipin-1 (Homo sapiens), Q9GZU1; TRPML1-expressing cells, Ca2+ dye fluorescence, FDSS; activation, % (no concentration beside the values); 410,000 compounds, 0.12% hits; AID 624414, 2012; in the data active = activation above about 50%; inconclusive = mostly about 30% to 49%
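Agonist activity was taken from a 110 s kinetic Ca2+ dye read on the FDSS after pinning compounds onto TRPML1-DL cells. The cells were seeded at 1,500/well with Tet inducer, incubated about 16 h, then dye-loaded at room temperature.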
12-LOX inh: Primary qHTS assay for inhibitors of human arachidonate 12S-lipoxygenase (ALOX12): Round 2; Polyunsaturated fatty acid lipoxygenase ALOX12 (Homo sapiens), P18054; purified 12hLO, xylenol orange hydroperoxide absorbance; Potency, µM (highest dose often 108 µM), most hits filed as inhibitors; 580,000 compounds, 1.1% hits
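Purified human 12hLO (150 nM final) in 25 mM Hepes, 0.01% Triton X-100, pH 7.0 was preincubated 15 min at room temperature with compound. Then 40 uM arachidonic acid was added, 30 min. Hydroperoxide was read by Fe-XO absorbance ratio 573/405 nm.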
Vif-A3F inh: qHTS for Inhibitors of Vif-A3F Interactions: qHTS; HeLa A3F-eYFP + Vif (tagged APOBEC3F with the HIV-1 protein that degrades it), YFP fluorescence increase; Potency, µM (doses to about 46.1 µM); 390,000 compounds, 0.2% hits; AID 602313, 2012; note: nearly all actives have a fitted effect of over 65% in size
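HeLa cells stably expressing A3F-eYFP plus Vif, plated and incubated overnight at 37 deg C, then exposed to compounds overnight at 37 deg C. Blocked degradation read as raised yellow fluorescence (Ex 488/Em 500-530).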
Glioma ERSR ind: qHTS for Inducers of the Endoplasmic Reticulum Stress Response (ERSR) in Human Glioma: qHTS; U87-MG GRP78 promoter luciferase reporter, 16 h; Potency, µM, actives largely listed as activators; 420,000 compounds, 0.02% hits; note: series mostly up to about 76 µM; nearly all actives have a fitted effect of over 35% in size
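Stably transfected U87-MG glioma cells carrying a GRP78-based luciferase sensor; 16 h compound incubation. Luminescence end-point read 10 min after Bright-Glo addition at room temperature.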
Vif-A3G inh: qHTS for Inhibitors of Vif-A3G Interactions: qHTS | Potency, µM (series often up to 46.1 µM), hits mostly inhibitors | HeLa A3G-eYFP + Vif (tagged APOBEC3G with the HIV-1 protein that degrades it), YFP fluorescence, overnight | DNA dC->dU-editing enzyme APOBEC-3G (Homo sapiens), Q9HC16 | 410,000 compounds, 0.076% hits; note: nearly all actives have a fitted effect of over 60% in size
Target sequence (Q9HC16 whole entry, looked up): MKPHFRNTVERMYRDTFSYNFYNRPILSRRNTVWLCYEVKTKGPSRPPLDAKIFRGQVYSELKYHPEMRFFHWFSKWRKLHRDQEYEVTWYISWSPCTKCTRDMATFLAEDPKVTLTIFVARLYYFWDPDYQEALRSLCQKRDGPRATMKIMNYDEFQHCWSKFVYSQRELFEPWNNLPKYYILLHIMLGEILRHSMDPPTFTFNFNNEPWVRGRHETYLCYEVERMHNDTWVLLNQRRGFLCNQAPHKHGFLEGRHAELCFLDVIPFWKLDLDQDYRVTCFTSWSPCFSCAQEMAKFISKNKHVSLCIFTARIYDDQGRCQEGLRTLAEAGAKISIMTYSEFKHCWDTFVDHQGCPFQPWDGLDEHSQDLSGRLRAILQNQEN
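Read-out is eYFP fluorescence (Ex 488/Em 500-530) from Vif-expressing HeLa A3G-eYFP cells; more signal means A3G escaped Vif-mediated degradation. Cells plated overnight, compound pinned in, incubated overnight at 37 deg C.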
TRPML1 blocker: qHTS for Inhibitors of the Human Mucolipin Transient Receptor Potential 1 (TRPML1) | Mucolipin-1 (Homo sapiens), Q9GZU1 | TRPML1-inducible cells, Ca2+ dye fluorescence, FDSS; hits give low values; inhibition of EC80 agonist-evoked calcium signal | activity change, negative = inhibition, % (concentration not given with the values) | 390,000 compounds, 0.02% hits; in the data active = activity change below about -50%; inconclusive = between about -30% and that limit;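 note: stimulus is agonist 54-4 at its EC80 concentration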
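Tet-induced TRPML1-DL cells loaded with Ca8 no-wash calcium dye were read kinetically on FDSS. Compound addition was followed by EC80 agonist 54-4 (4 uM final); inhibition was read over 110 s.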
Each line names hits and unclear results; the compound was inactive in the other large screens; ! = not confirmed by another sample. Sampled rows, rich in hits. Any-hit rate of the full collection: about 1.3%. Unless noted, calls come from the whole dose curve; as a rule, active = well fitted curve in the direction sought with a large enough effect; inconclusive = small, poorly fitted or top-dose-only effect, or another doubt; inactive = no such curve, though single readings can be large; an effect the other way counts as inactive or inconclusive.

O=C(CCC1CCCC1)NCCCCNC(=O)CCC1CCCC1	none (no result: TRPML1 agonist, Vif-A3F inh, Glioma ERSR ind, Vif-A3G inh, TRPML1 blocker)
CC(=O)Nc1ccc(NC(=O)C(C)OC(=O)C2CCC2)cc1 (stereo not drawn)	none
COC(=O)c1sc2ncccc2c1OCc1cccc(Cl)c1	none
Oc1ccc(/C=N/NC(=S)NCc2ccco2)cc1	none
O=c1[nH]c2ccc(-c3csc(NC4CCCC4)n3)cc2[nH]1	12-LOX inh 35.5µM (no result: TRPML1 agonist, Vif-A3F inh, Glioma ERSR ind, Vif-A3G inh, TRPML1 blocker)
O=C(NCc1ccc2c(c1)OCO2)c1nc(-c2ccc(Cl)cc2)c2cnccn12	none (no result: TRPML1 agonist, Vif-A3F inh, Glioma ERSR ind, Vif-A3G inh, TRPML1 blocker)
CCCCC1CCC(C(=O)OC(C)C(=O)Nc2ccc(NC(C)=O)cc2)CC1 (stereo not drawn)	12-LOX inh 40µM
CC1=NN(Cc2ccccc2)C(=O)C1C(c1ccc(Cl)cc1)C(C#N)C#N (stereo not drawn)	12-LOX inh 40µM
Cc1ccc(S(=O)(=O)N2CCC(C(=O)OC(C)C(=O)N3CCOCC3)CC2)cc1 (stereo not drawn)	none
O=S(=O)(O)c1cc(O)c2c(O)c(N=Nc3cc(Cl)ccc3O)c(S(=O)(=O)O)cc2c1	none (no result: 12-LOX inh)
CCSc1n[nH]c(=S)s1	12-LOX inh 45µM
CCc1ccccc1NC(=O)c1ccc2c(Cl)c3c(nc2c1)CCC3	none (no result: TRPML1 agonist, Vif-A3F inh, Glioma ERSR ind, Vif-A3G inh, TRPML1 blocker)
CSc1ccc(/C=N/Nc2cccc(Cl)c2)cc1	12-LOX inh 1.41µM (no result: TRPML1 agonist, Vif-A3F inh, Glioma ERSR ind, Vif-A3G inh, TRPML1 blocker)
CCCN(CC#N)CC(=O)NC(=O)Nc1ccccc1	none (no result: TRPML1 agonist, Vif-A3F inh, Glioma ERSR ind, Vif-A3G inh, TRPML1 blocker)
CCc1cccc(C)c1NC(=O)c1cccc(C(=O)Nc2c(C)cccc2CC)c1	none
CNc1ccc2c3c(cccc13)C(=O)N(C)C2=O	TRPML1 agonist 78
Cc1nn2c(c1-c1ccccc1C(C)C)N(Cc1cccc(C(=O)O)c1)CCC2	none (no result: TRPML1 agonist, Vif-A3F inh, Glioma ERSR ind, Vif-A3G inh, TRPML1 blocker)
COC1CCN(C(=O)c2ccnc(-c3nnc4ccc(N5CCOCC5)nn34)c2)CC1	12-LOX inh 100µM (no result: TRPML1 agonist, Vif-A3F inh, Glioma ERSR ind, Vif-A3G inh, TRPML1 blocker)
COc1ccc(C(=O)NNC(=S)NC(=O)C(C)(C)C)cc1	TRPML1 agonist 51, Glioma ERSR ind inconclusive
COc1ccnc(-c2nnc3ccc(N4CCc5ccccc5CC4)nn23)c1	12-LOX inh 50µM (no result: TRPML1 agonist, Vif-A3F inh, Glioma ERSR ind, Vif-A3G inh, TRPML1 blocker)
COc1ccc(-c2sc3ccc(N4CCOCC4)cc3c2C#CCO)cc1	12-LOX inh 20µM
CSc1ccc(/C=N/Nc2ccc(Cl)c(Cl)c2)cc1	12-LOX inh 2µM (no result: TRPML1 agonist, Vif-A3F inh, Glioma ERSR ind, Vif-A3G inh, TRPML1 blocker)
COc1cc2c(cc1OC)-c1cc(NCc3ccccn3)nc(=O)n1CC2	12-LOX inh 7.94µM
Cc1nn2c(c1-c1cccnc1N1CCOCC1)N(Cc1ccc3c(c1)CCO3)CCC2	none (no result: TRPML1 agonist, Vif-A3F inh, Glioma ERSR ind, Vif-A3G inh, TRPML1 blocker)
COc1cc(OC)c(NC(=O)CCc2nnc(C(=O)Nc3ccc(C)cc3)s2)cc1Cl	none (no result: TRPML1 agonist, Vif-A3F inh, Glioma ERSR ind, Vif-A3G inh, TRPML1 blocker)
Cc1c(O)ccc2c(CN(C)CCOc3ccc(F)cc3)cc(=O)oc12	none (no result: TRPML1 agonist, Vif-A3F inh, Glioma ERSR ind, Vif-A3G inh, TRPML1 blocker)
O=C(COC(=O)c1cccnc1Cl)Nc1ccccc1OC(F)F	Vif-A3F inh 10µM
COc1ccc(NC(=O)c2c[nH]n3c(=O)cc(C4CCN(C(=O)OC(C)(C)C)CC4)nc23)cc1Cl	12-LOX inh 40µM
O=C(NCc1ccc(Cl)cc1)c1ccnc2[nH]ccc12	none (no result: TRPML1 agonist, Vif-A3F inh, Glioma ERSR ind, Vif-A3G inh, TRPML1 blocker)
COc1ccc(-c2c(NC(=O)c3ccc([N+](=O)[O-])cc3)oc3c(C)cccc3c2=O)cc1	none (no result: TRPML1 agonist, Vif-A3F inh, Glioma ERSR ind, Vif-A3G inh, TRPML1 blocker)
CN(C)c1cccc(C(=O)NNc2c(Cl)cc(Cl)cc2Cl)c1	12-LOX inh 5µM (no result: TRPML1 agonist, Vif-A3F inh, Glioma ERSR ind, Vif-A3G inh, TRPML1 blocker)
CC1(COc2ccccc2)COc2ccc(C(=O)NCc3ccncc3)cc2N1 (stereo not drawn)	12-LOX inh 28.2µM (no result: TRPML1 agonist, Vif-A3F inh, Glioma ERSR ind, Vif-A3G inh, TRPML1 blocker)
Fc1ccccc1-c1nnc([C@H]2CCN(Cc3cccc(OC(F)(F)F)c3)C2)o1	none (no result: TRPML1 agonist, Vif-A3F inh, Glioma ERSR ind, Vif-A3G inh, TRPML1 blocker)
CC(=O)OCC1OC(n2cc(F)c(=O)[nH]c2=O)C(OC(C)=O)C1OC(C)=O (stereo not drawn)	none
Cc1nn2c(c1-c1cccnc1N1CCOCC1)N(CCC(C)C)CCC2	12-LOX inh 18µM (no result: TRPML1 agonist, Vif-A3F inh, Glioma ERSR ind, Vif-A3G inh, TRPML1 blocker)
CCc1ccc(NC2=NC(CC)CS2)cc1 (stereo not drawn)	none (no result: TRPML1 agonist, Vif-A3F inh, Glioma ERSR ind, Vif-A3G inh, TRPML1 blocker)
CCOC(=O)c1c(N2C(=O)CC(Sc3ccccc3C(=O)O)C2=O)sc2c1CCCC2 (stereo not drawn)	12-LOX inh 15.8µM
CC(C)(C)c1ccc(C(=O)NC(=S)NCc2ccco2)cc1	12-LOX inh 14µM
COc1cc2c(cc1OC)-c1cc(NC3CCCCC3)nc(=O)n1CC2	12-LOX inh 25.1µM
COC(=O)[C@H](CC(C)C)N1Cc2cc(OC)cc(OC)c2-c2ccccc2S1(=O)=O	12-LOX inh 25.1µM
COc1ccc(-c2sc3ccc(N4CCOCC4)cc3c2C#CC2(O)CCCCC2)cc1	Vif-A3G inh inconclusive
CC(C)(C)c1ccc(C(=O)NNC(=S)NCC2CCCO2)cc1 (stereo not drawn)	none
